From PubChem BioAssay
Shown are actives, neighbours in structure and some others; about 1.3% of the full set was active somewhere.
Gli-Sufu antag = Gli-Sufu pathway antagonists, primary screen, luciferase luminescence, Sufu-KO-LIGHT cells, uHTS; Sufu-KO-LIGHT fibroblasts, Gli luciferase reporter luminescence; inhibition, % at 5 µM; hit rate 0.74% among 340,000; AID 588413, 2011;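 active means inhibition above about 55%, limit read from the data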;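 further: 0% = DMSO-treated cells and 100% = wells with medium but no cells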
LRH-1 inv ag = LRH-1 (NR5A2) inverse agonists, primary screen, cell-based, luminescence, HEK293T, StAR-luciferase reporter; Nuclear receptor subfamily 5 group A member 2 (Homo sapiens), O00482; LRH-1 transfected, 24 h; inhibition, % at 3.6 µM; hit rate 0.13% among 360,000; AID 602396, 2012;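 active means inhibition above the mean inhibition of all tested compounds plus 3 SD, cut at about 73% in these data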;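 further: 0% = DMSO wells and 100% = reporter-only cells lacking LRH-1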
NCOA1 inh = SRC1 coactivator transcriptional activity inhibitors, primary screen, cell-based, luminescence. Nuclear receptor coactivator 1 (Homo sapiens), Q15788. HEK293 GAL4-SRC1 luciferase reporter. hit rate 0.12% among 360,000. inhibition, % at 3.6 µM;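 active means inhibition above the campaign mean plus 3 SD, with each screening campaign given its own cutoff, cut at about 60% in these data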;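 further: 0% = DMSO treated cells and 100% = gossypol at 36 µM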
NCOA3 inh = SRC3 coactivator transcriptional activity inhibitors, primary screen, cell-based, luminescence. AID 588352, 2011. HEK293 GAL4-SRC3 luciferase reporter. inhibition, % at 3.6 µM. hit rate 0.17% among 360,000;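 active means inhibition above a per-campaign cutoff, the mean of all compounds plus 3 SD, cut at about 60% in these data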;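 further: 0% = DMSO-treated cells and 100% = gossypol-treated cells at 36 µM; higher means less SRC3-driven luciferase light from the GAL4 reporter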
COUP-TFII inh = NR2F2 transcriptional activity inhibitors, primary screen, cell-based, luciferase reporter, HEK293T, luminescence; COUP transcription factor 2 (Homo sapiens), P24468; HEK293T NGFI-A luciferase reporter; inhibition, % at 8.6 µM; hit rate 0.7% among 370,000;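 active means inhibition above a per-plate cutoff, mean inhibition of test wells between control levels plus 3 SD, cut at about 38% in these data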;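 further: cells cotransfected with COUP-TFII expression vector driving the NGFI-A reporter; 0% = median of COUP-TF2 test wells and 100% = reporter-only cells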
Target sequence (P24468 whole entry, looked up): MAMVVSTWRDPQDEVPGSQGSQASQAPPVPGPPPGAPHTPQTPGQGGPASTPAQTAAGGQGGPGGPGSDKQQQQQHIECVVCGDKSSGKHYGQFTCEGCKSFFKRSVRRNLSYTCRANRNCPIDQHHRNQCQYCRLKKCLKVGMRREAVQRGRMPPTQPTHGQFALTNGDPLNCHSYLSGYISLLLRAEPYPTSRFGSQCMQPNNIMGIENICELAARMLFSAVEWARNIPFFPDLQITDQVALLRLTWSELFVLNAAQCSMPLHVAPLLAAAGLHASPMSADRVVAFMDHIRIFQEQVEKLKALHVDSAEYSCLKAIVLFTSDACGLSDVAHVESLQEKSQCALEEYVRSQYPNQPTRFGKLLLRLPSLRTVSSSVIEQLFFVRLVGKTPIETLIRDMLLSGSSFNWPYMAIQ
NCOA2 inhibitor = inhibition of GAL4-SRC2 driven luciferase reporter, primary screen, SRC2 inhibitor project, cell-based, luminescence. HEK293 GAL4-SRC2 luciferase reporter. inhibition, % at 9 µM. hit rate 0.17% among 370,000. AID 651957, 2012;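 active means inhibition above the mean inhibition of all tested compounds plus 3 SD, set per campaign, cut at about 52% in these data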;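 further: 0% = DMSO treated cells and 100% = cells given Gossypol at 36 µM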
Gal4-VP16 ctr = Gal4-VP16 luciferase reporter inhibitors, counter-screen for COUP-TFII antagonist project, cell-based, luminescence, HEK293 | shares compounds with COUP-TFII inh | AID 687007, 2013 | inhibition, % at 8.5 µM | hit rate 25% among 2,500; in the data active means inhibition above about 13%
NR2F2 inh conf = NR2F2 transcriptional activity inhibitors, confirmation, cell-based, luciferase reporter, HEK293, triplicate; HEK293 NGFI-A luciferase reporter, luminescence; hit rate 45% among 2,500; inhibition, % at 8.5 µM; shares compounds with COUP-TFII inh; AID 687008, 2013;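 active means mean inhibition over three repeats above a set limit taken from the earlier primary screen, cut at about 38% in these data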;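 further: 100% = cells given the luciferase reporter alone without the COUP-TF2 vector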
Starred values were filed as active, the others as inactive; x = no result given.

SMILES | Gli-Sufu antag | LRH-1 inv ag | NCOA1 inh | NCOA3 inh | COUP-TFII inh | NCOA2 inhibitor | Gal4-VP16 ctr | NR2F2 inh conf
Cc1sc(-c2ccccn2)nc1OC(=O)c1ccc(F)cc1F | -3 | 10 | 4 | 33 | 38* | 8 | -16 | 30
COC(=O)C1CN(Cc2ccccc2)CCS(=O)(=O)N1Cc1cn(Cc2ccc(F)cc2)nn1 (stereo not drawn) | x | x | x | x | -25 | 12 | x | x
Cc1ccc2cc(F)c(F)c(F)c2n1 | x | -1 | 8 | -17 | 4 | -37 | x | x
Cc1cc(C)nc(NC(N)=NCCc2c[nH]c3ccccc23)n1 | 12 | 27 | 17 | 25 | 40* | 3 | -6 | 13
Cc1noc(C)c1C(=O)N1CCC(n2nnc3ncccc32)CC1 | x | x | x | x | -9 | -28 | x | x
CCCOc1ccc(C2NC(=O)NC2=O)cc1 (stereo not drawn) | 0 | 19 | -21 | 1 | 8 | -14 | x | x
CC(=O)c1c(C)oc2ccc(N(C(C)=O)S(=O)(=O)c3cccc4cccnc34)cc12 | 46 | 23 | 25 | 34 | 38* | 13 | 1 | 29
Nc1nc(NCc2ccco2)nc(N2CCCCCC2)c1[N+](=O)[O-] | 22 | -5 | -8 | 38 | 48* | 20 | 2 | 23
OCCN1CN(c2ccccc2)C(=S)N(c2ccccc2)C1 | x | x | x | x | -5 | 8 | x | x
COc1ccc(-c2cn3c(C)c(C(=O)Nc4ccncc4)sc3n2)cc1 | 13 | -4 | 3 | 15 | 47* | 16 | -31 | 7
COC(=O)C1=C(C)N(Cc2ccc(F)cc2)C(=S)NC1c1cccc(Br)c1 (stereo not drawn) | x | x | x | x | 0 | -1 | x | x
COC(=O)[C@]12C[C@H](CC(=O)NCC3CCCCC3)C(=O)N(Cc3ccco3)C1=C[C@H](C(C)C)O[C@@H]2C1CC1 | x | x | x | x | -28 | 19 | x | x
CCCCCC[n+]1ccccc1/C=C/c1ccc(N(C)C)cc1 | x | 98* | 72* | 82* | 92* | 23 | 25* | 89*
CC(C)(C)c1ccc(CNc2nc(-c3ccccn3)nnc2-c2ccccc2)cc1 | x | x | x | x | 49* | x | 9 | 16
CCCN(CCC)c1nc(-c2ccccn2)nc2ccccc12 | 46 | 28 | 50 | 64* | 57* | 8 | -1 | 31
COc1ccc(Br)cc1/C=C/C(=O)Nc1ccc2ccccc2c1 | 1 | -3 | -36 | -9 | -6 | 1 | x | x
O=C1NC(Cc2ccc(O)cc2)c2nc3ccc(Cl)cc3c(=O)n2-c2cc3ccccc3cc21 (stereo not drawn) | x | 12 | -33 | 9 | 41* | 5 | 0 | 3
Cc1c(C(=O)OCC2CCCO2)[nH]c2c1C(=O)CC(c1ccc(N(C)C)cc1)C2 (stereo not drawn) | -9 | 17 | 3 | 3 | 37* | 16 | -15 | 5
COC(=O)c1ccc2c(=O)n(CCCCCC(=O)NC3CCCCC3)c(=O)[nH]c2c1 | x | x | x | x | 7 | -16 | x | x
COc1cccc(/C=N/Nc2ccc(C(=O)O)cc2)c1O | 73* | 46 | 76* | 79* | 69* | 79* | 65* | 92*
CN(C)C(=O)c1ccc(NC(=O)c2cccc(S(=O)(=O)N3CCCc4ccccc43)c2)cc1 | 12 | -44 | 2 | -16 | 39* | 14 | -6 | 0
COc1ccc2c(c1)[nH]c1c(N3CCN(Cc4ccc5c(c4)OCO5)CC3)ncnc12 | 52 | 51 | 6 | 24 | 46* | 8 | 10 | 65*
COc1ccc(-c2ccc3c(n2)CCCN3S(=O)(=O)c2ccccc2)cc1 | x | x | x | x | 6 | 7 | x | x
O=C(CCN1CCOCC1)c1ccc(N2CCCCC2)cc1 | -23 | 32 | 11 | 24 | 60* | 63* | 39* | 40*
C(=Cc1cnc2ccccc2n1)c1ccc2c(c1)OCO2 | x | 6 | 43 | 49 | 52* | 52 | 65* | 79*
SMILES | Gli-Sufu antag | LRH-1 inv ag | NCOA1 inh | NCOA3 inh | COUP-TFII inh | NCOA2 inhibitor | Gal4-VP16 ctr | NR2F2 inh conf
COc1cccc2c1C(=O)c1c(O)c3c(c(O)c1C2=O)CC(O)(C(C)=O)CC3OC1CC(N(C)C)C(O)C(C)O1 (stereo not drawn) | 69* | 97* | 75* | 85* | 53* | 55* | 15* | 20
CCC(C(=O)NCc1ccccc1)n1c(CSCCOc2ccccc2)nc2ccccc21 (stereo not drawn) | x | 45 | x | x | 58* | 75* | 8 | 23
Cc1cc(C)n(-c2ccc(C(=O)Nc3ccc4c(c3)OCO4)cc2)n1 | 25 | -46 | -64 | -39 | -46 | -20 | x | x
C=CCN1C(=O)S/C(=C/c2ccc(Sc3nc4ccccc4[nH]3)o2)C1=O | 26 | 14 | 3 | 17 | 46* | 10 | -12 | 11
Cc1cc(NC2CCCC2)n2ncc(-c3ccccc3)c2n1 | -26 | 36 | 31 | -2 | 48* | 34 | -21 | 52*
c1ccc(-c2nc(N3CCCCCC3)c3ccccc3n2)nc1 | 27 | 94* | -4 | 25 | 38* | 18 | 0 | 37
Cc1ccc(OCC(=O)OCC(=O)Nc2sccc2C(N)=O)cc1C | 3 | 3 | -9 | -8 | -14 | 10 | x | x
O=C(c1ccc(-c2ccccc2)cc1)c1ccccc1C(=O)N1CCOCC1 | 2 | -13 | -6 | -5 | -13 | 15 | x | x
CC(C)(C)OC(=O)/C=C/[C@@H](CCCCl)Sc1ccc(C(C)(C)C)cc1 | x | x | x | x | -5 | 6 | x | x
CC(C)(C)S(=O)(=O)N1C[C@H]2CC(=O)C=C2[C@@H]1CCO | x | x | x | x | -3 | 20 | x | x
COC(=O)C1=C(C)N(C)C(=NCc2ccc3c(c2)OCO3)NC1c1cccc(Cl)c1 (stereo not drawn) | x | x | x | x | -7 | 6 | x | x
CCNS(=O)(=O)c1ccc(CCC(=O)N2CCN(c3ccccc3)CC2)cc1 | 8 | 0 | 5 | 10 | 43* | 29 | 9 | 4
COc1ccc(C(=O)c2[nH]c(N)c(C(=O)c3c[nH]c4ccccc34)c2-c2ccc(F)c(OC)c2)cc1 | x | x | x | x | 9 | 19 | x | x
Cc1cc(C)nc(SCc2nnc(SCC(N)=O)n2Cc2ccco2)n1 | 2 | -3 | -3 | 19 | 39* | -13 | 11 | 11
Cc1ccc(-n2c(SCC(=O)c3ccc(-c4ccccc4)cc3)nnc2-c2ccc(C(C)(C)C)cc2)cc1 | x | x | x | x | 10 | -11 | x | x
